High-throughput results (PubChem BioAssay)
Only some compounds are listed: those with a hit (about 19% of all), similar ones and a draw of the others.
IL-1B inflam inh – inflammasome signaling inhibition, IL-1 beta readout; activity change, % at 57.5 µM; AID 743279; THP-1 LPS/ATP IL-1B secretion, AlphaLISA, 16 h; active compounds read low; 4.7% of 360,000 active; in the data active = activity change below about -50%; inconclusive = mostly about -30% to -49%
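THP-1 cells pretreated 1 hr with compounds (up to 57.5 uM final), then stimulated with LPS (250 ng/mL final) plus ATP (1.25 mM final); secreted IL-1B measured by AlphaLISA after 16 hr, decreased signal indicating inhibition.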
HT1080 IDH1KD tx – kills HT-1080 cells with IDH1 knockdown; Potency, µM (series often up to 46.1 µM), usual class: cytotoxic; 2% of 360,000 active; HT-1080 IDH1 knockdown viability, ATP luminescence, 48 h
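Cytotoxicity counter-line: IDH1KD HT-1080, 48 h, CellTiter-Glo. Curves classed by r2, magnitude and activity.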
TDP1 cell noCPT – qHTS for Inhibitors of human tyrosyl-DNA phosphodiesterase 1 (TDP1): qHTS in cells in absence of CPT. DT40 Tdp1-/- hTDP1 cells, no CPT, ATP luminescence, 48 h. Potency, µM (doses to about 46.2 µM), actives largely listed as inhibitors. 15% of 420,000 active; also: nearly all actives have a fitted effect of over 55% in size
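Compound effects on proliferation are scored in DT40 Tdp1-/-;hTDP1 cells in the absence of CPT. ATP levels (CellTiter-Glo luminescence) are recorded after a ≥48 hr, 37 °C incubation.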
TDP1 cell CPT – growth inhibition of DT40 Tdp1-/-;hTDP1 cells with camptothecin (screen for TDP1 inhibitors); 12% of 420,000 active; Potency, µM (series often up to 46.2 µM), hits mostly inhibitors; chicken DT40 Tdp1-/-;hTDP1 cells + 20 nM CPT, ATP luminescence, 48 h; also: nearly all actives have a fitted effect of over 55% in size
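Chicken DT40 Tdp1-/- cells complemented with human TDP1, 400 cells/well, exposed to compounds plus 20 nM camptothecin for at least 48 h at 37 C; viability read as ATP content by CellTiter-Glo luminescence.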
HT1080-NT tox – kills 2HG-producing HT-1080-NT fibrosarcoma cells. HT-1080-NT fibrosarcoma viability, CellTiter-Glo ATP luminescence, 48 h. Potency, µM (highest dose often 46.1 µM), hits mostly cytotoxic. 1.6% of 360,000 active;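 also: NT is the 2HG producing partner of a matched IDH1 knockdown line; nearly all actives have a fitted effect of over 55% in size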
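Fibrosarcoma NT cells, 750 per well in 5% FBS RPMI, were exposed to compound for 48 hours. Viability: CellTiter-Glo luminescence.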
A number is an active result; n = inactive; u = inconclusive; x = no result given; [ ] = remark or other dose. Unless noted, calls follow the shape of the dose curve; as a rule, active = well fitted curve in the direction sought with a large enough effect; inconclusive = small, poorly fitted or top-dose-only effect, or another doubt; inactive = no such curve, though single readings can be large; an effect the other way counts as inactive or inconclusive.

SMILES	IL-1B inflam inh	HT1080 IDH1KD tx	TDP1 cell noCPT	TDP1 cell CPT	HT1080-NT tox
CC1=C(C(=O)N2CCOCC2)C(c2ccc(C)cc2)NC(=S)N1 (stereo unspecified)	n	n	n	n	n
C=CCN=c1scc(-c2ccc(F)cc2)n1/N=C/c1ccccn1	u	u	2.6µM	2.6µM	n
COc1ccc(NC(=O)CSCC(=O)Nc2ccccc2N2CCCCC2)cc1	n	n	29µM	u	n
CCOC(=O)c1c(-c2ccccc2)oc2ccc(O)c(CN3CCN(C)CC3)c12	x	u	2.3µM	2.1µM	u
COc1ccc(S(=O)(=O)N2CC=C(c3ccccc3)CC2)cc1OC	n	n	23.1µM	u	n
O=C(CSc1nc2ccc(NC(=O)c3ccccc3C(=O)O)cc2s1)Nc1ccc(F)c([N+](=O)[O-])c1	-61	n	n	n	u
COc1ccc(Nc2nc3cc(Cl)c(Cl)cc3n3cnnc23)cc1Cl	x	x	13µM	u	x
COc1c(Cl)cc(Cl)cc1/C=C/C(=O)c1ccc(NC(=O)c2cccs2)cc1	-104	u	2.6µM	2.3µM	21µM
COc1ccc(CN(Cc2ccccc2)C(C)=O)cc1COc1ccc(NC(C)=O)cc1	x	u	11.2µM	u	u
NC(N)=NCCCS(=O)(=O)Nc1ccc(Nc2c3ccccc3nc3cc([N+](=O)[O-])ccc23)cc1	n	n	16µM	9.2µM	n
COc1ccc(C/C(C)=N/NC(=S)Nc2ccc(C)c(C)c2)cc1	n	n	16µM	16µM	n
Cc1noc(C)c1S(=O)(=O)NC(=O)C1(C)CCN1C(=O)c1ccccc1CCc1ccccc1 (stereo unspecified)	n	u	u	u	n
CCOC(=O)C1(CCOc2ccccc2)CCN(CCCn2cccn2)CC1	n	n	u	u	n
CN(C)S(=O)(=O)c1ccc(Cl)c(NC(=O)CN2CCN(Cc3ccc4c(c3)OCO4)CC2)c1	n	n	21µM	u	n
CCn1c(NCc2cccc(Cl)c2)nc2ccccc21	x	x	23µM	u	x
O=C(NCc1ccccc1)C1CCCN1S(=O)(=O)c1ccc(Cl)cc1 (stereo unspecified)	n	n	n	u	n
O=C(c1cnn2cccnc12)N1CCOc2ccc(C(O)C(c3ccccc3)c3ccccc3)cc2C1 (stereo unspecified)	x	x	u	n[9.04 µM]	x
COc1ccc(Cc2nc3c4c(ncn3n2)Oc2ccc3ccccc3c2C4c2ccc(OC)c(OC)c2)cc1 (stereo unspecified)	n	n	n	n	n
COc1ccccc1NC(=O)C1=C(C)Nc2nc(SCc3cccc(F)c3)nn2C1c1ccc(C(=O)O)cc1 (stereo unspecified)	x	x	n	n	x
CC(NC(=O)c1cccnc1)c1nnc2n1CCN(Cc1ccc(-c3ccccc3)cc1)CC2 (stereo unspecified)	x	x	n	n[9.04 µM]	x
Cc1cccc(Cn2cc(C(=O)Nc3cc(F)ccc3F)ccc2=O)c1	x	x	16µM	u	x
COc1c(Cl)cc(Cl)cc1C(=O)Nc1ccc(C(=O)O)cc1	n	n	n	n	n
Cc1ccc(Nc2c(-c3ccccn3)nc3ccc(C)cn23)cc1	n	u	7.31µM	3.26µM	u
CNC(=O)C[C@@H]1C(=O)N(C2CCCCC2)CC1(C)C	n	n	n	n	n
Cc1cc(Cl)c(S(=O)(=O)NC2CCCC2)cc1OCC(=O)NC1CCCCC1	n	20µM	23.1µM	25.9µM	n
SMILES	IL-1B inflam inh	HT1080 IDH1KD tx	TDP1 cell noCPT	TDP1 cell CPT	HT1080-NT tox
O=C(CSc1ccc2ccccc2n1)c1ccccc1	n	n	u	n	n
CCn1cc(CCC(=O)NCCN2CCOCC2)c2ccccc21	n	n	n	n	n
CC1CCCC(=NNc2ccc3ccccc3n2)C1 (stereo unspecified)	n	n	u	n	n
O=C(NC(NC(=S)Nc1cc(Cl)ccc1Cl)C(Cl)(Cl)Cl)c1ccco1 (stereo unspecified)	-80	u	n	u	u
CCc1ccc(NC(=O)C[n+]2cc(-c3ccc(C)cc3)n3c2CCC3)cc1	u	n	3.66µM	2.31µM	u
COc1ccc(CNC(=O)C2CCN(S(C)(=O)=O)CC2)c(OC)c1	n	n	n	n	n
C/C(=C(\CCOC(=O)c1ccccc1)SS/C(CCOC(=O)c1ccccc1)=C(/C)N(C=O)Cc1cnc(C)nc1N)N(C=O)Cc1cnc(C)nc1N	x	x	u	27µM	x
CN(C)C(CNC(=O)c1ccco1)c1cccs1 (stereo unspecified)	n	n	n	n	n
